Test system: Vero E6 infected with SARS-CoV-2
Test: inhibition of SARS-CoV-2 cytopathic effect; higher = more antiviral protection, active = above 15
Conditions: 48 h

Measured: inhibition of SARS-CoV-2 cytopathic effect

C[C@H](NC(=O)[C@@H](O)c1cc(F)cc(F)c1)C(=O)N[C@@H]1C(=O)N(C)c2ccccc2-c2ccccc21
inactive: 1 nM -3.7% | 8.33 nM -4.79% | 100 nM -8.67% | 833.33 nM -14% | 10000 nM -7.15%

Cc1ccc(-c2csc3ncnc(SCCC(=O)O)c23)cc1
inactive: 1 nM -0.23% | 8.33 nM 6.66% | 100 nM -1.26% | 833.33 nM 1.22% | 10000 nM 1.11%

CN1[C@@H]2C[C@@H](O)C[C@H]1[C@@H]1O[C@@H]12 [scopine]
inactive: 1 nM -0.81% | 8.33 nM -0.43% | 100 nM -0.08% | 833.33 nM 1.5% | 10000 nM -0.8%

Fc1ccc(-c2cncc(CN3CCN(c4cccc5c4OCCO5)CC3)c2)cc1 [adoprazine]
inactive: 1 nM -1.19% | 8.33 nM -1.15% | 100 nM 2.28% | 833.33 nM 1.56% | 10000 nM 0.22%

COc1ccccc1C1(O)CCN(CCCn2c3ccccc3c3ccccc32)CC1
active: 10000 nM 42.4%
inactive: 1 nM 0.73% | 8.33 nM 1.45% | 100 nM 2.5% | 833.33 nM 1.69%

CS(=O)(=O)Nc1ccc([N+](=O)[O-])cc1Oc1ccccc1 [nimesulide]
inactive: 1 nM 0.43% | 8.33 nM -0.72% | 100 nM 1.12% | 833.33 nM 2.18% | 10000 nM 2.92%

CCC1(c2ccccc2)C(=O)N(COC)C(=O)N(COC)C1=O [eterobarb]
inactive: 1 nM -0.71% | 8.33 nM 0.82% | 100 nM -1.29% | 833.33 nM -0.57% | 10000 nM 0.84%

Source: the supplement of paper PMC13380429
